From PubChem BioAssay (Tox21)
Results filed as inconclusive are left out. The source made the active and inactive calls. Unless noted, calls come from the whole dose curve; as a rule, active = well fitted curve in the direction sought with a large enough effect in the repeat runs; inconclusive = weak or mixed curves; inactive = no such curve, though single readings can be large; an effect the other way counts as inactive or inconclusive.

How the values were obtained:
[1] = qHTS assay for small molecule agonists of the p53 signaling pathway (AID 651631; calls by dose curve; note: nearly all actives have a fitted effect of over 15% in size; note: potency is the fitted concentration of half-maximal effect)
Outline: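 Agonist mode screen using a stably integrated beta-lactamase gene under p53 response elements in HCT-116 cells. Compound exposure lasts 16 h at 37 °C; fluorescence intensity is measured following 2 h FRET substrate loading.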

[2] = qHTS assay for small molecules that induce genotoxicity in human embryonic kidney cells expressing luciferase-tagged ATAD5 (AID 651632); note: % is set by controls: 0 for no effect and ±100 for the full control effect; nearly all actives have a fitted effect of over 15% in size
Outline: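 A rise in luciferase signal from ATAD5-tagged HEK293T cells marks genetic stress. Cells were exposed to compounds for 16 hr at 37C, 5% CO2, then luciferase was quantified after a 30 min room-temperature incubation with Amplite.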

[3] = qHTS assay for small molecule agonists of the p53 signaling pathway - cell viability (AID 651633; calls by dose curve;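 note: p53RE-bla HCT reporter cells with a stable beta-lactamase p53 reporter; series mostly up to about 83 µM; % is set by controls: 0 for no effect and ±100 for the full control effect; nearly all actives have a fitted effect of over 30% in size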)
Outline: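 p53RE-bla cells were treated with compound for 16 hours at 37 C. Cytotoxicity was then measured as CellTiter-Glo luminescence after 30 min at room temperature.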

[4] = qHTS assay for small molecules that induce genotoxicity in human embryonic kidney cells expressing luciferase-tagged ATAD5 - cell viability (AID 651634; calls by dose curve; note: % is set by controls: 0 for no effect and ±100 for the full control effect; nearly all actives have a fitted effect of over 25% in size)
Outline: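 Cytotoxicity counter-readout: after 15.5 hr compound treatment at 37C, live-cell protease activity in ATAD5-luciferase HEK293T cells measured by CellTiter-Fluor fluorescence, 30 min development at 37C.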

[5] = qHTS assay to test for compound auto fluorescence at 590 nm (red) in HepG2 cells (AID 720674); note: % is set by controls: 0 for no effect and ±100 for the full control effect
Outline: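 Fluorescence at 590 nm emission following 540 nm excitation was recorded from HepG2 wells one hour after compound transfer, with DMSO-only wells as vehicle and Rose Bengal sodium equivalency as the scale.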

[6] = qHTS assay to test for compound auto fluorescence at 535 nm (green) in HepG2 cells (AID 720675); note: % is set by controls: 0 for no effect and ±100 for the full control effect
[7] = qHTS assay to test for compound auto fluorescence at 460 nm (blue) in HEK293 cells (AID 720678); note: % is set by controls: 0 for no effect and ±100 for the full control effect
Outline: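 Triamterene serves as the blue fluorophore standard. Compound signal at 405/460 nm is read in HEK293 wells (2,000 cells, 10% dialyzed FBS) after overnight treatment at 37C.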

[8] = qHTS assay to test for compound auto fluorescence at 590 nm (red) in HEK293 cells (AID 720679); note: % is set by controls: 0 for no effect and ±100 for the full control effect
Outline: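 We plated HEK293 cells in 10% dialyzed FBS medium, let them adhere for 4-5 hr, then added 23 nL compound. Overnight at 37C and 5% CO2 preceded fluorescence measurement at 540/590nm.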

[9] = qHTS assay to test for compound auto fluorescence at 535 nm (green) in HEK293 cells (AID 720680); note: % is set by controls: 0 for no effect and ±100 for the full control effect
[10] = qHTS assay to test for compound auto fluorescence at 460 nm (blue) in HEK293 cell free culture (AID 720681); note: % is set by controls: 0 for no effect and ±100 for the full control effect
Outline: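 Compounds were added to cell-free DMEM with 10% FBS and fluorescence read directly. The blue channel used 405 nm excitation and 460 nm emission, with triamterene as the reference fluorophore.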

[11] = qHTS assay to test for compound auto fluorescence at 535 nm (green) in HEK293 cell free culture (AID 720682); note: % is set by controls: 0 for no effect and ±100 for the full control effect
Outline: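 No cells present: wells hold DMEM supplemented with 10% FBS, into which compound or vehicle is pinned. Green emission is then recorded (485 nm excitation, 535 nm emission) and scaled to fluorescein.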

[12] = qHTS assay to test for compound auto fluorescence at 590 nm (red) in HEK293 cell free culture (AID 720683); note: % is set by controls: 0 for no effect and ±100 for the full control effect
Outline: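 Cell-free wells of DMEM with 10% FBS received compound, and intrinsic fluorescence was read at excitation/emission 540/590 nm. Values expressed as equivalence to Rose Bengal sodium.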

[13] = qHTS assay to test for compound auto fluorescence at 590 nm (red) in HepG2 cell free culture (AID 720684); note: % is set by controls: 0 for no effect and ±100 for the full control effect
Outline: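 Auto fluorescence equivalency versus Rose Bengal sodium, red channel Ex/Em 540/590 nm; compounds in cell-free MEM/10% FBS; DMSO vehicle control.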

[14] = qHTS assay to test for compound auto fluorescence at 460 nm (blue) in HepG2 cell free culture (AID 720685); note: % is set by controls: 0 for no effect and ±100 for the full control effect
Outline: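 Cell-free plates of MEM plus 10% FBS received 23 nL compound or DMSO vehicle; blue-channel (405/460 nm) intensity scored against triamterene as reference fluorophore.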

[15] = qHTS assay to test for compound auto fluorescence at 535 nm (green) in HepG2 cell free culture (AID 720686); note: % is set by controls: 0 for no effect and ±100 for the full control effect
[16] = qHTS assay to test for compound auto fluorescence at 460 nm (blue) in HepG2 cells (AID 720687); note: % is set by controls: 0 for no effect and ±100 for the full control effect
Outline: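 HepG2 cells in MEM with 10% FBS, attached overnight at 37 C, were exposed to compound or DMSO for 1 hr at 37 C, 5% CO2. Blue fluorescence was read at 405/460 nm, with triamterene as reference fluorophore.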

[17] = biological target: Glucocorticoid receptor (Homo sapiens) (UniProt P04150); test: qHTS assay to identify small molecule agonists of the glucocorticoid receptor (GR) signaling pathway (AID 720691; active = well fitted activation curve with a large enough effect in the signal ratio in the repeat runs, not every such curve was filed as active; the % refers to the signal ratio; note: % is set by controls: 0 for no effect and ±100 for the full control effect)
Sequence of Glucocorticoid receptor (Homo sapiens) (P04150 whole entry, looked up): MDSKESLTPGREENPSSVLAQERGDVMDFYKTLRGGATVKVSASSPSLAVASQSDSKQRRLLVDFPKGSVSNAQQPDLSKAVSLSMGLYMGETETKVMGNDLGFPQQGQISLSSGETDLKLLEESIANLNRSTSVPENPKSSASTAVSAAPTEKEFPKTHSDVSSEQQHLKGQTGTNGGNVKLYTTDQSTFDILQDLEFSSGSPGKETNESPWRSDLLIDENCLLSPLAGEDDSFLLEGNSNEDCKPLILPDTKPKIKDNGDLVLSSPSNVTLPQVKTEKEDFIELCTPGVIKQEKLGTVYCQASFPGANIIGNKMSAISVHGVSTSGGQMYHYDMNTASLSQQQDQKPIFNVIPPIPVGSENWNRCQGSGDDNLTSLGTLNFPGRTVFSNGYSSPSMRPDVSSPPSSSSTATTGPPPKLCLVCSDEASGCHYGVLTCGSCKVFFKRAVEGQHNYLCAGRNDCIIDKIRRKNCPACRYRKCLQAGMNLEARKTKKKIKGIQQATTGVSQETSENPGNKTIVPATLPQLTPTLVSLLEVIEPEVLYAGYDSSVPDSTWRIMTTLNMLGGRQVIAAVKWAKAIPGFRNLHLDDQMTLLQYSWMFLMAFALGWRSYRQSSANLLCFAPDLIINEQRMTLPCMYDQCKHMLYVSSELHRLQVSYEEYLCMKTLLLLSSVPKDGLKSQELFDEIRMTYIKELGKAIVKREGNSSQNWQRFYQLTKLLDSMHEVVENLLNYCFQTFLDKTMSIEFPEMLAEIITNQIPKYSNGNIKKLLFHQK
Outline: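 Agonist-mode qHTS in HeLa cells stably expressing a glucocorticoid-response-element beta-lactamase reporter. Fluorescence intensity read with FRET substrate (2 h, room temperature) after 18 h compound treatment at 37 C.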

[18] = qHTS assay for small molecule disruptors of the mitochondrial membrane potential (AID 720635); note: potency is the fitted concentration of half-maximal effect
Outline: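 HepG2 cells exposed to compound 1 hr at 37C, then Mito-MPS dye 30 min. Ratio read of aggregate (540/590 nm) versus monomer (490/535 nm) fluorescence.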

[19] = qHTS assay for small molecule disruptors of the mitochondrial membrane potential - cell viability (AID 720634; calls by dose curve;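 note: human HepG2 liver cancer cells; series mostly up to about 83 µM; % is set by controls: 0 for no effect and ±100 for the full control effect; nearly all actives have a fitted effect of over 20% in size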)
Outline: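 Cytotoxicity was quantified from ATP content by CellTiter-Glo luminescence in the same wells as the MMP dye read-out. HepG2 (2,000 cells/well) were plated overnight and exposed to compounds for 1 hr at 37 C.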

[20] = biological target: Glucocorticoid receptor (Homo sapiens) (UniProt P04150); test: qHTS assay to identify small molecule antagonists of the glucocorticoid receptor (GR) signaling pathway (AID 720692; active = well fitted inhibition curve with a large enough effect in the signal ratio in the repeat runs, not every such curve was filed as active; the % refers to the signal ratio; note: % is set by controls: 0 for no effect and ±100 for the full control effect)
Outline: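 Inhibition of dexamethasone-driven (5 nM final) beta-lactamase expression was measured in GRE-reporter HeLa cells over 18 h at 37C. Fluorescence was read after 2 h with the B/G FRET substrate at room temperature.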

COCCO
inactive: Potency [1] | Potency [2] | Potency [3] | Potency [4] | outcome [5] | outcome [6] | Potency [7] | outcome [8] | outcome [9] | Potency [10] | outcome [11] | outcome [12] | outcome [13] | Potency [14] | outcome [15] | Potency [16] | Potency [17]

O=C1[C@H](CC[C@H](O)c2ccc(F)cc2)[C@@H](c2ccc(O)cc2)N1c1ccc(F)cc1
inactive: Potency [1] | Potency [2] | Potency [3] | Potency [4] | outcome [5] | outcome [6] | Potency [7] | outcome [8] | outcome [9] | Potency [10] | outcome [11] | outcome [12] | outcome [13] | Potency [14] | outcome [15] | Potency [16]
active: Potency [18] 23.7 µM

CN1CCN(C2=Nc3ccccc3Sc3ccc(Cl)cc32)CC1
inactive: Potency [1] | Potency [2] | Potency [3] | Potency [4] | Potency [19] | outcome [5] | outcome [6] | Potency [7] | outcome [8] | outcome [9] | Potency [10] | outcome [11] | outcome [12] | outcome [13] | outcome [15] | Potency [16] | Potency [17]

CC(=O)Nc1ccc(/C=N/NC(N)=S)cc1
inactive: Potency [1] | Potency [2] | Potency [3] | Potency [4] | outcome [5] | outcome [6] | Potency [7] | outcome [8] | outcome [9] | Potency [10] | outcome [11] | outcome [12] | outcome [13] | Potency [14] | Potency [16]

Cc1ncsc1CCO
inactive: Potency [1] | Potency [2] | Potency [3] | Potency [4] | Potency [19] | outcome [5] | outcome [6] | Potency [7] | outcome [8] | outcome [9] | Potency [10] | outcome [11] | outcome [12] | outcome [13] | Potency [14] | Potency [16]

CC1CCc2cc(F)cc3c(=O)c(C(=O)O)cn1c23 (centres undefined)
inactive: Potency [1] | Potency [2] | Potency [3] | Potency [4] | outcome [5] | outcome [6] | Potency [7] | outcome [8] | outcome [9] | Potency [10] | outcome [12] | outcome [13] | Potency [14] | outcome [15] | Potency [16]

Cl/C(=C\n1cncn1)c1ccc(Cl)cc1Cl
inactive: Potency [1] | Potency [2] | Potency [3] | Potency [4] | Potency [19] | outcome [5] | outcome [6] | Potency [7] | outcome [8] | outcome [9] | Potency [10] | outcome [11] | outcome [12] | outcome [13] | Potency [14] | Potency [16]

O=C(C(=O)c1ccc(Br)cc1)c1ccc(Br)cc1
inactive: Potency [1] | Potency [2] | Potency [3] | Potency [4] | Potency [19] | fluorescence, relative to Rose Bengal [5] -0.609% [at 18.6 µM] | fluorescence, % of fluorescein control [6] 0.0081% [at 18.6 µM] | fluorescence, % of triamterene [7] 0.126% [at 18.6 µM] | fluorescence, % of fluorescent control [8] 0.203% [at 18.6 µM] | fluorescence, % of fluorescein [9] -0.0337% [at 18.6 µM] | fluorescence, % of fluorescent control [10] -0.0047% [at 18.6 µM] | activity change [11] 0.0143% [at 18.6 µM] | fluorescence, % of fluorescent control [12] -0.0329% [at 18.6 µM] | fluorescence, % of Rose Bengal [13] -0.0316% [at 18.6 µM] | fluorescence, % of fluorescent control [14] -0.0311% [at 18.6 µM] | fluorescence, % of fluorescein control [15] -0.0449% [at 18.6 µM] | fluorescence, % of fluorescent control [16] 0.0185% [at 18.6 µM] | Potency [20]

Oc1ccc(O)c2c(O)cccc12
inactive: Potency [1] | Potency [2] | Potency [3] | Potency [4] | Potency [19] | outcome [5] | outcome [6] | outcome [8] | outcome [9] | Potency [10] | outcome [11] | outcome [12] | outcome [13] | outcome [15] | Potency [16] | Potency [17]

CN(C)C/C=C(/c1ccc(Br)cc1)c1cccnc1
inactive: Potency [1] | Potency [2] | Potency [3] | Potency [4] | Potency [19] | outcome [5] | outcome [6] | outcome [8] | outcome [9] | Potency [10] | outcome [11] | outcome [12] | outcome [13] | Potency [14] | outcome [15] | Potency [16] | Potency [20]

C#CCOC(=O)[C@@H](C)Oc1ccc(Oc2ncc(Cl)cc2F)cc1
inactive: Potency [1] | Potency [2] | Potency [3] | Potency [4] | outcome [5] | Potency [7] | outcome [8] | outcome [9] | Potency [10] | outcome [11] | outcome [12] | outcome [13] | Potency [14] | outcome [15] | Potency [16] | Potency [17]

CCC(=O)OC(C)(C)C1CC=C(C)CC1 (centres undefined)
inactive: Potency [1] | Potency [2] | Potency [3] | Potency [4] | outcome [5] | outcome [6] | outcome [8] | outcome [9] | Potency [10] | outcome [11] | outcome [12] | outcome [13] | Potency [14] | outcome [15] | Potency [16]

CCCCOC(=O)c1ccccc1C(=O)OCC(CC)CCCC (centres undefined)
active: Potency [1] 54.5 µM
inactive: Potency [2] | Potency [3] | Potency [4] | outcome [5] | outcome [6] | Potency [7] | outcome [8] | outcome [9] | Potency [10] | outcome [11] | outcome [12] | outcome [13] | Potency [14] | outcome [15] | Potency [16] | Potency [17]

CCCCCCCCCCCCCCCBr
inactive: Potency [1] | Potency [2] | Potency [3] | Potency [4] | Potency [19] | outcome [5] | outcome [6] | Potency [7] | outcome [8] | outcome [9] | Potency [10] | outcome [11] | outcome [12] | outcome [13] | Potency [14] | Potency [16] | Potency [17]
